Structures are written as SMILES. Values without a mark were called inactive. Inconclusive results are not listed. The source made the active and inactive calls. Unless noted, calls follow the shape of the dose curve; as a rule, active = well fitted curve in the direction sought with a large enough effect in the repeat runs; inconclusive = weak or mixed curves; inactive = no such curve, though single readings can be large; an effect the other way counts as inactive or inconclusive. Where a SMILES comes first, the peptide text is derived from it.

Assay [1] in a line: qHTS assay to identify small molecule HDAC inhibitors (AID 1259364). Also: nearly all actives have a fitted effect of over 45% in size. Also: potency is read from the fitted curve at half-maximal effect. A digest of the protocol: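 Luminescence read after 30 min room-temperature HDAC-Glo incubation measures cellular class I/II HDAC activity. Compounds were applied for 2 hr at 37 C to HCT-116 wild-type cells seeded the day before.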
The nature of assay [2]: qHTS assay to identify small molecule HDAC inhibitors - cell viability counter screen (AID 1259365). Also: series mostly up to about 92 µM; nearly all actives have a fitted effect of over 50% in size. A digest of the protocol: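 Following a 2hr exposure of overnight-plated wild-type HCT-116 cells to DMSO-delivered compounds, CellTiter-Glo was added and luminescence recorded after 30min at room temperature.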
Assay [3] is described as follows: qHTS assay to identify small molecule agonists of the sonic hedgehog signaling (Shh) pathway - cell viability counter screen (AID 1259366). Also: nearly all actives have a fitted effect of over 50% in size. An outline of the steps: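 After a 4hr attachment at 37C, NIH/3T3 cells bearing an integrated Gli1-driven luciferase reporter were dosed with compounds. Treatment lasted 24hr, with the final hour including CellTiter-Fluor for a fluorescence viability measurement.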

The nature of assay [4]: qHTS assay to identify small molecule antagonists of the sonic hedgehog signaling (Shh) pathway - cell viability counter screen (AID 1259367). Also: nearly all actives have a fitted effect of over 55% in size. An outline of the steps: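 Tox21 library chemicals were tested on a Gli1-Luc NIH/3T3 clone (2,000 cells/well) stimulated by conditioned medium; viability was quantified as fluorescence from CellTiter-Fluor reagent added at 23 hr.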

Assay [5] in a line: qHTS assay to identify small molecule agonists of the sonic hedgehog signaling (Shh) pathway (AID 1259368; calls by dose curve;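 also: NIH/3T3-derived 3T3Gli1-Luc cells carrying a stable Gli1-driven firefly luciferase reporter; series mostly up to about 92 µM; nearly all actives have a fitted effect of over 15% in size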). An outline of the steps:
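Luminescence was read after 30 min at room temperature with luciferase reagent. Before that, 3T3Gli1-Luc cells (NIH/3T3 clone, stable Gli1-Luc reporter; 2,000/well) were exposed to compounds for 24 hr at 37C, 5% CO2, compounds being added 4 hr post-plating.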

A short description of assay [6]: qHTS assay to identify small molecule antagonists of the sonic hedgehog signaling (Shh) pathway (AID 1259369; calls by dose curve; also: nearly all actives have a fitted effect of over 45% in size). A digest of the protocol: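 Antagonist mode: compound added to 3T3 Gli1-Luc cells followed by conditioned-medium stimulation, 24 h at 37 C, 5% CO2. Inhibition taken as loss of Gli1-driven luciferase luminescence.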
Assay [7] addresses Estrogen receptor beta (Homo sapiens) (UniProt Q92731). The experiment in a line: qHTS assay to identify small molecule antagonists of the estrogen receptor beta (ER-beta) signaling pathway (AID 1259378; active = well fitted inhibition curve with a large enough effect in the signal ratio in the repeat runs, not every such curve was filed as active; the % refers to the signal ratio). A digest of the protocol:
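ER-beta-UAS-bla HEK293T cells in 2% charcoal-stripped FBS medium treated with compound plus 1nM final 17-beta-estradiol for 16 hr at 37C. Beta-lactamase reporter read by FRET substrate fluorescence after 2 hours at room temperature.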

Assay [8] in a line: qHTS assay to identify small molecule agonists of the androgen receptor (AR) signaling pathway in the presence of an antagonist - cell viability counter screen (AID 1259379).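 Also: MDA-kb2 human breast cancer cells carrying an MMTV luciferase reporter; series mostly up to about 92 µM; nearly all actives have a fitted effect of over 25% in size.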 A digest of the protocol:
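Cytotoxicity counter-screen run in the same wells as the nilutamide-challenged (3.0 µM final) AR agonist assay in MDA-kb2 cells. Compounds tested at 15 concentrations for 16 h, 37 °C without CO2; CellTiter-Fluor fluorescence read.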

In assay [9] the target is Androgen receptor (Homo sapiens) (UniProt P10275). In words: qHTS assay to identify small molecule agonists of the androgen receptor (AR) signaling pathway in the presence of an antagonist (AID 1259381; calls by dose curve; also: nearly all actives have a fitted effect of over 15% in size). A digest of the protocol: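 Agonist-mode confirmation run against 3.0 uM final nilutamide: compounds titrated at 15 concentrations onto MDA-kb2 MMTV-luciferase reporter cells. Luminescence measured with ONE-Glo following 16 hr incubation, 37C, 0% CO2.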
Sequence of Androgen receptor (Homo sapiens) (P10275 whole entry, looked up): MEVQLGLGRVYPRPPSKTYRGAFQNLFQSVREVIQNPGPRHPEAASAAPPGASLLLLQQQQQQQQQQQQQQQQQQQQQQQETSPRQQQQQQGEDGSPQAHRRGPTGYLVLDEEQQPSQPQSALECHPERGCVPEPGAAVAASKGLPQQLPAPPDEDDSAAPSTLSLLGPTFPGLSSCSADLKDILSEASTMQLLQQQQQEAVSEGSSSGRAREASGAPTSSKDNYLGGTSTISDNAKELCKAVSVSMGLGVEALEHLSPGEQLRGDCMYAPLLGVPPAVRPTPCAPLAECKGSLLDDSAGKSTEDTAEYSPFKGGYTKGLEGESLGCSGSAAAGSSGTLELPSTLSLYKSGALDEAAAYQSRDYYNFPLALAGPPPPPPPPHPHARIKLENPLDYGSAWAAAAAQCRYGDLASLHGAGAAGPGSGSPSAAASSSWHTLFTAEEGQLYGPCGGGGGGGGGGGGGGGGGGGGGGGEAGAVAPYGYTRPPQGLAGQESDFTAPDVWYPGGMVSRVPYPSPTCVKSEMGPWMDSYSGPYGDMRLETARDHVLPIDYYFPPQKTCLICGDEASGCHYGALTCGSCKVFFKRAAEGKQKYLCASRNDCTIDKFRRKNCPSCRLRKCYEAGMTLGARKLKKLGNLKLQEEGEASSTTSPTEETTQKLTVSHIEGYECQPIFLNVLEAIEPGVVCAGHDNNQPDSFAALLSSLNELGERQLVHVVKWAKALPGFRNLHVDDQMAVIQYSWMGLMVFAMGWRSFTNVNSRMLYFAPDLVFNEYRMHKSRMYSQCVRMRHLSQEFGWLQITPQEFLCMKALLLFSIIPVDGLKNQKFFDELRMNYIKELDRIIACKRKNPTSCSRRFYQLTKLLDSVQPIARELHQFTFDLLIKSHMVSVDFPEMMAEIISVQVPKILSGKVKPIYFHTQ

Assay [10] is described as follows: qHTS assay to identify small molecule antagonists of the estrogen receptor beta (ER-beta) signaling pathway - cell viability counter screen (AID 1259382). Also: series mostly up to about 92 µM; nearly all actives have a fitted effect of over 55% in size. An outline of the steps:
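Cytotoxicity was measured in the same wells by CellTiter-Glo luminescence after 30 min at room temperature. Cells were ER-beta-bla HEK293T in charcoal-stripped serum, given compound together with 1 nM E2 and incubated 16 h at 37C.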

Assay [11] can be described thus: qHTS assay to identify small molecule agonists or antagonists of the thyroid stimulating hormone receptor (TSHR) signaling pathway - wild type cell line counter screen (AID 1259384; calls by dose curve). An outline of the steps:
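Wild-type Hek293 cells, 800/well, 18 h at 37C, then compound with Ro20-1724 for 30 min RT. cAMP by HTRF (cAMP-d2/anti-cAMP cryptate), 1 h RT, fluorescence read. 15 concentrations, triplicates.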

For assay [12], the target named is Thyrotropin receptor (Homo sapiens) (UniProt P16473). In words: qHTS assay to identify small molecule antagonists of the thyroid stimulating hormone receptor (TSHR) signaling pathway (AID 1259385; calls by dose curve; also: nearly all actives have a fitted effect of over 20% in size). A digest of the protocol: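 TSHR-HEK293 cells (800/well) plated 18 h, then compounds with Ro20-1724 and TSH at 1.5 ng/mL final, 30 min at room temperature. cAMP quantified by HTRF (cAMP-d2/anti-cAMP-cryptate, 1 h); 15 concentrations in triplicate.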
Sequence of Thyrotropin receptor (Homo sapiens) (P16473 whole entry, looked up): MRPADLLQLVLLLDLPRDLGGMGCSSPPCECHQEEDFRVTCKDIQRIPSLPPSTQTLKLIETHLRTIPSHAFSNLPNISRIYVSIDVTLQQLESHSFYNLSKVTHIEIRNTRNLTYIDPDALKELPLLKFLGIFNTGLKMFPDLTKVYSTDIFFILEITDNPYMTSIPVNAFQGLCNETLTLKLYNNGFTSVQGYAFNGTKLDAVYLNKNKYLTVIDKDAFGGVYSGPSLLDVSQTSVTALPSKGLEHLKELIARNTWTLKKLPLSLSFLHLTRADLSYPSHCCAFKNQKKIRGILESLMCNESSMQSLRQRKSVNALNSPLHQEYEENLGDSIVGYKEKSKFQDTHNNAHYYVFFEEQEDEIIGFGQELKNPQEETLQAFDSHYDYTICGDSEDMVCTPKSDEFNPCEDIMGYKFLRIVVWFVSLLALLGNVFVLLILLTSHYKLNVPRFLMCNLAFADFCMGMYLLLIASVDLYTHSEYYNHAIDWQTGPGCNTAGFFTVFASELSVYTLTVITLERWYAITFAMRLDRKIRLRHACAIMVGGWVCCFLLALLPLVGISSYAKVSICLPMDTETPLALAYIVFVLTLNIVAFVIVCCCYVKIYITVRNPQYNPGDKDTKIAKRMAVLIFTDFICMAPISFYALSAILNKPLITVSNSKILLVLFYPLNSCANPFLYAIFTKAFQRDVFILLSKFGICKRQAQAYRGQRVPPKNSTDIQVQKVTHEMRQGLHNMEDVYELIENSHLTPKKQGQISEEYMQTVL

A short description of assay [13]: qHTS assay to identify small molecule agonists of the estrogen receptor alpha (ER-alpha) signaling pathway in the presence of an antagonist - cell viability counter screen (AID 1259386). Also: series mostly up to about 92 µM; nearly all actives have a fitted effect of over 30% in size. A digest of the protocol:
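Compounds tested at 15 concentrations for 22 h at 37C alongside 10.0nM (final) ICI-182,780 antagonist, in VM7Luc4E2 cells grown in phenol red-free, charcoal-stripped medium. Viability read by CellTiter-Fluor fluorescence after 1 h reagent incubation.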

The target of assay [14] is Progesterone receptor (Homo sapiens) (UniProt P06401). The experiment in a line: qHTS assay to identify small molecule agonists of the progesterone receptor (PR) signaling pathway (AID 1346784; calls by dose curve; also: nearly all actives have a fitted effect of over 30% in size). A digest of the protocol:
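Using charcoal-stripped serum (2%) to limit endogenous steroids, PR-UAS-bla HEK 293T cells received compounds for 16 hr at 37C after 6 hr plating; beta-lactamase FRET fluorescence was recorded following 2 hr substrate loading at room temperature.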

The target is the same in assay [15]. The experiment in a line: qHTS assay to identify small molecule antagonists of the progesterone receptor (PR) signaling pathway (AID 1346795; active = well fitted inhibition curve with a large enough effect in the signal ratio in the repeat runs, not every such curve was filed as active; the % refers to the signal ratio). A digest of the protocol: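 Inhibition of R5020-induced (1 nM final) beta-lactamase reporter signal in PR-UAS-bla HEK293T cells was scored by FRET fluorescence after overnight (16 hr) compound treatment.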
A short description of assay [16]: qHTS assay to identify small molecule antagonists of the progesterone receptor (PR) signaling pathway - cell viability counter screen (AID 1346798). Also: series mostly up to about 92 µM; nearly all actives have a fitted effect of over 50% in size. A digest of the protocol: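 ATP content as viability readout: CellTiter-Glo luminescence, 30 min room temperature, in PR-UAS-bla HEK293T cells after 16 hr compound/R5020 treatment at 37C and 5% CO2.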
The nature of assay [17]: qHTS assay to identify small molecule agonists of the estrogen receptor beta (ER-beta) signaling pathway - cell viability counter screen (AID 1259380). Also: nearly all actives have a fitted effect of over 30% in size. A digest of the protocol:
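Cell viability counter screen: CellTiter-Glo luminescence (30 min, room temperature) measured in the same wells as the beta-lactamase readout, after 16 hr compound exposure at 37C of ER-beta-bla HEK293T cells in 2% charcoal-stripped FBS medium.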

The target in assay [18] is Estrogen receptor (Homo sapiens) (UniProt P03372). In words: qHTS assay to identify small molecule agonists of the estrogen receptor alpha (ER-alpha) signaling pathway in the presence of an antagonist (AID 1259383; calls by dose curve; also: top concentration of the series differs between compounds; nearly all actives have a fitted effect of over 15% in size). A digest of the protocol:
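Agonist-mode confirmation run in the presence of 10.0nM (final) ICI-182,780 antagonist. The reporter was ERE-driven luciferase in VM7Luc4E2 cells, grown in charcoal-stripped serum. Cells were exposed to 15-concentration compound series for 22hr, then ONE-Glo luminescence was read.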

The nature of assay [19]: qHTS assay to identify small molecule agonists of the progesterone receptor (PR) signaling pathway - cell viability counter screen (AID 1346799; calls by dose curve; also: nearly all actives have a fitted effect of over 45% in size). An outline of the steps:
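Cytotoxicity in PR-bla HEK293T cells: 16 h compound, 37C; CellTiter-Glo added post-FRET read; luminescence after 30 min RT.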

Sequence of Progesterone receptor (Homo sapiens) (P06401 whole entry, looked up): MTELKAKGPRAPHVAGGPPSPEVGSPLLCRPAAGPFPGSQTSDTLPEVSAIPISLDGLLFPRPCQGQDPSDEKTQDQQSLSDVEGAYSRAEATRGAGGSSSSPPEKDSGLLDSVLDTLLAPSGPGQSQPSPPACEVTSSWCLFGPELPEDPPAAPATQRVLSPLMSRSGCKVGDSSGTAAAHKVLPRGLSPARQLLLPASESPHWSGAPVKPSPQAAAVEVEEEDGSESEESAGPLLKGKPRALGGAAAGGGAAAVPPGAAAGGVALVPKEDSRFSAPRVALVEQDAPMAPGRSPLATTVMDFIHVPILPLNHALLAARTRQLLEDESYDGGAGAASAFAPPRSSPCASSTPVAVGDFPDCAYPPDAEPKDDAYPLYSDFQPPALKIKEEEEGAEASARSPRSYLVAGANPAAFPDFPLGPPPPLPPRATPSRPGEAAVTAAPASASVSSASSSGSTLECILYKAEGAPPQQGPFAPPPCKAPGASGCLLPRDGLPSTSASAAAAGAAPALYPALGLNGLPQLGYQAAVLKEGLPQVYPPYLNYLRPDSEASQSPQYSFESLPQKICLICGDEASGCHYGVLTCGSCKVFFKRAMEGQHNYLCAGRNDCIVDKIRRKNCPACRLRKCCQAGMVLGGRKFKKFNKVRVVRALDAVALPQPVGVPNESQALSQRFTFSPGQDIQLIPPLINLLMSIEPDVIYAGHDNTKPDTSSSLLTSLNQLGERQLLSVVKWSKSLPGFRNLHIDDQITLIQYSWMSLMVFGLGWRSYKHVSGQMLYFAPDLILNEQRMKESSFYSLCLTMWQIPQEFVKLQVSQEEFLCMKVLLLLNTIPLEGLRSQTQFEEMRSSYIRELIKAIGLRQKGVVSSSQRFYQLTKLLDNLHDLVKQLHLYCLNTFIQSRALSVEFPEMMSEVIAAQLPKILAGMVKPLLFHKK
Sequence of Estrogen receptor (Homo sapiens) (P03372 whole entry, looked up): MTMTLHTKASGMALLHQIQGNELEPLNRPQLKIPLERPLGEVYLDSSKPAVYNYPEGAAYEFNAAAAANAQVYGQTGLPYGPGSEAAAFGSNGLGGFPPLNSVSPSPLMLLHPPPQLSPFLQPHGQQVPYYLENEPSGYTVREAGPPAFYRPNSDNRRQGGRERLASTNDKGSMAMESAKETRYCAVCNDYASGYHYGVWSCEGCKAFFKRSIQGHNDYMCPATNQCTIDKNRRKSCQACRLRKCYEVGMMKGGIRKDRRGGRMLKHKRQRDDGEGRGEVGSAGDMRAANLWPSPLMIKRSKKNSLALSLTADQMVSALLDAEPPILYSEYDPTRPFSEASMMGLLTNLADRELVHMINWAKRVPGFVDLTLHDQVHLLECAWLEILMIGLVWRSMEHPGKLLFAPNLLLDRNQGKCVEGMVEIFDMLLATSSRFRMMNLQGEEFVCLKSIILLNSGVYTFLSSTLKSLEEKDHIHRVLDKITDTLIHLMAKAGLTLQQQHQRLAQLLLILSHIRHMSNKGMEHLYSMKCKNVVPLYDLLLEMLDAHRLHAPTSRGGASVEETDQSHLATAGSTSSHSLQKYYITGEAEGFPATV
Sequence of Estrogen receptor beta (Homo sapiens) (Q92731 whole entry, looked up): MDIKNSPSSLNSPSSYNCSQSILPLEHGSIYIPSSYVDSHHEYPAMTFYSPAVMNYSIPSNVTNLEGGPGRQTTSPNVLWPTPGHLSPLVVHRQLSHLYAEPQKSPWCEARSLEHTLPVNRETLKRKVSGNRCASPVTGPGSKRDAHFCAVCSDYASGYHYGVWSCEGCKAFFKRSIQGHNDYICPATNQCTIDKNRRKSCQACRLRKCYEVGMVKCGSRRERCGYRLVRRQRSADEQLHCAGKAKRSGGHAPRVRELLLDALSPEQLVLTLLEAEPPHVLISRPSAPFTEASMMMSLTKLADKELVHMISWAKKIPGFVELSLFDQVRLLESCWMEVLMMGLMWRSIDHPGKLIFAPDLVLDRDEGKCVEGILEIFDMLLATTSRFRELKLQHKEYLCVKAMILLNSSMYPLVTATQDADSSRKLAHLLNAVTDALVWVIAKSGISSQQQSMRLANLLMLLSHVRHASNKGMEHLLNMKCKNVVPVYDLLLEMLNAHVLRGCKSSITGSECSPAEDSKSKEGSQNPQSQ

In the case of `COc1ccc(CCO)cc1`, the Potency entry in assay [1], in [6], in assay [7], in assay [14] and in assay [15] was “inactive” each time. The compound was called inactive in assay [2], in [3], in [4], in [5], in [8] and in assay [9]. Moreover, the outcome in assay [10], in assay [11], in [12], in [13] and in assay [16] was inactive.
In the case of `COC(=O)/C=C\C(=O)O`, the Potency entry in [1], in assay [6], in assay [7], in [18], in assay [14] and in [15] was “inactive” each time. Moreover, the compound was classed as inactive in assay [2], in [3], in assay [4], in assay [5], in [8] and in assay [17]. For the same compound, the compound was classed as inactive in assay [10], in assay [11], in [13], in assay [16] and in assay [19].
In the case of `Cc1ccc2c(c1)C(=O)c1ccccc1C2=O`, the Potency in [1] is 1.21 µM (active). In addition, the call in assay [2], in assay [3], in [4], in assay [5], in assay [8] and in assay [10] was inactive. Further, the result in assay [11], in [12] and in [13] was inactive. Further, the Potency entry in assay [6], in [7], in assay [14] and in assay [15] was “inactive” throughout.
Consider `O=C1OCCO1`, for which the Potency result in assay [1], in assay [6], in assay [18], in [14] and in [15] was “inactive” each time. Also, the call in assay [2], in assay [3], in assay [4], in [5], in [8] and in assay [17] was inactive. Also, the result in [10], in [12], in [13] and in [16] was inactive.
On to `C=CC/C=C/C`, for which the Potency result in [1], in assay [6], in assay [7], in assay [14] and in [15] was “inactive” throughout. Besides, the outcome in [2], in assay [3], in [4], in assay [5], in assay [8] and in assay [17] was inactive. In addition, the result in [10], in assay [11], in assay [12], in assay [13], in assay [16] and in assay [19] was inactive.
On to `C=CCSSCCC`, for which the Potency result in assay [1], in assay [6], in [7], in [18] and in assay [15] was “inactive” in each case. Also, the compound was classed as inactive in [2], in assay [3], in [4], in [5], in assay [8] and in assay [17]. Also, the outcome in [10] and in assay [13] was inactive.
`C=CCCCC`: the Potency result in assay [1], in assay [6], in assay [18], in assay [14] and in assay [15] was “inactive” each time. Also, the outcome in [2], in [3], in assay [4], in [5], in [8] and in assay [17] was inactive. Also, the call in assay [10], in assay [11], in assay [12] and in assay [16] was inactive.
On to `CC/C(C)=N\O[Si](C)(O/N=C(\C)CC)O/N=C(\C)CC`, for which the Potency entry in assay [1], in assay [6], in assay [18] and in assay [14] was “inactive” each time. Besides, the compound was classed as inactive in assay [2], in assay [3], in assay [4], in assay [5], in [8] and in [17]. Moreover, the outcome in assay [10], in assay [11], in assay [12], in assay [13], in [16] and in [19] was inactive.
For the compound `CC(=O)N[C@@H](CO)C(=O)N[C@@H](CC(=O)O)C(=O)N[C@@H](CCCCN)C(=O)N1CCC[C@H]1C(=O)O` (Ac-SDKP-OH), the Potency entry in assay [1], in assay [6], in assay [7], in assay [14] and in [15] was “inactive” in each case. For the same compound, the outcome in assay [2], in assay [3], in [4], in [5], in [8] and in assay [9] was inactive. The compound was called inactive in assay [10], in [13], in assay [16] and in assay [19].

These data come from PubChem BioAssay (Tox21).
